The values that follow come from PMC7862700, “An all-to-all approach to the identification of sequence-specific readers for epigenetic DNA modifications on cytosine”.

Experiment in all cases: DAPPL (digital affinity profiling via proximity ligation, sequencing); 10 mM Tris-HCl pH 7.5, 50 mM NaCl, 1 mM DTT, 4% glycerol, room temperature, 30 min; GST-TFs on glutathione beads, 16-mer random dsDNA library, 0.1% formaldehyde crosslink after washing; high values mean tight binding
Details in all cases: protein: recombinant; tags: N-terminal GST; dsDNA, one strand shown

The target in one assay is T1, FLI1 (Homo sapiens, UniProt Q01543 1-452).
T1 sequence: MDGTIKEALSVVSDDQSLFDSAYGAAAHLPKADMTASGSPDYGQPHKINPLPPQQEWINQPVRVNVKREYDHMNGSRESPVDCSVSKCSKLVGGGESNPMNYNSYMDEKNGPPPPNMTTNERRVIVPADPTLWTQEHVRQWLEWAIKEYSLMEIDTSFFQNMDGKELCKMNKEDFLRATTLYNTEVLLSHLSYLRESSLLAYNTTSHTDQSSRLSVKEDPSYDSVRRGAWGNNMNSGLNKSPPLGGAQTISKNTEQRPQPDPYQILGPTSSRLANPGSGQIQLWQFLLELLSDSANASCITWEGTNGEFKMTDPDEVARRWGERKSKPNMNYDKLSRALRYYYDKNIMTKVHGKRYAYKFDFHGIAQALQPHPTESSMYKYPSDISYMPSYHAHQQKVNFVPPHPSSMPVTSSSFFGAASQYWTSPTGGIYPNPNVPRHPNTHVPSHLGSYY
Put shortly: (§1)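 Human transcription factors were made in yeast as GST fusions, captured on glutathione beads and barcoded with DNA. With a tag-only sample included, the pool was incubated with 200 nmole of a random double-stranded 16-mer DNA library in Tris/NaCl/DTT/glycerol buffer at room temperature for 30 min, then crosslinked with 0.1% formaldehyde after washing, ligated by proximity, amplified and sequenced. For binding signal, each hexamer's read frequency for a factor is divided by its frequency for the tag-only sample.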

In the next assay the target is T2, ELK1 (Homo sapiens, UniProt P19419 1-428).
T2 sequence: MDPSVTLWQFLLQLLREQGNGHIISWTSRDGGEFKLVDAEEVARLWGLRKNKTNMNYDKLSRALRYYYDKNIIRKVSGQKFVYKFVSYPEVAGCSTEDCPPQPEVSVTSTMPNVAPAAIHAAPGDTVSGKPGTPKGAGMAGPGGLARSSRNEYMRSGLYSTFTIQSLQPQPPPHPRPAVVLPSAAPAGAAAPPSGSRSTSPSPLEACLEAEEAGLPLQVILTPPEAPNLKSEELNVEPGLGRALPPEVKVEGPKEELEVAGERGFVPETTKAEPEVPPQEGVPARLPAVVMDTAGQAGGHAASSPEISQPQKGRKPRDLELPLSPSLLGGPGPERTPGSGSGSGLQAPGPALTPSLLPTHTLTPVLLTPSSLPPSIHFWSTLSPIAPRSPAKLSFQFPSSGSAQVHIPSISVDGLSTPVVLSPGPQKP
Put shortly:
as §1

Another assay has as its target T3, GABPA (Homo sapiens, UniProt Q06546 1-454).
T3 sequence: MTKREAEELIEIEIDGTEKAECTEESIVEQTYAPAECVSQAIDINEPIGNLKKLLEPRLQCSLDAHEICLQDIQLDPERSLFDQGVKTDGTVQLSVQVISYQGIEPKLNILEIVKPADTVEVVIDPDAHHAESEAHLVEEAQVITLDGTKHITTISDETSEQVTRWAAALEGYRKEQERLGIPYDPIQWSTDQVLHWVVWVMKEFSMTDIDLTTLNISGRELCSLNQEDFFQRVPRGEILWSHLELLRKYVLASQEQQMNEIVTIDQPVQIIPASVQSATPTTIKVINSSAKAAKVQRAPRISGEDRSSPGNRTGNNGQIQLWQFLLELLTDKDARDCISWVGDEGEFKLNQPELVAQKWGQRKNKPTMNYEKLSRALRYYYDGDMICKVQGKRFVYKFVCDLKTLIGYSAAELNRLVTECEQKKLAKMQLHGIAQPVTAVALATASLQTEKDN
Put shortly: as §1

A further assay concerns the target T4, ERG (Homo sapiens, UniProt P11308 1-479).
T4 sequence: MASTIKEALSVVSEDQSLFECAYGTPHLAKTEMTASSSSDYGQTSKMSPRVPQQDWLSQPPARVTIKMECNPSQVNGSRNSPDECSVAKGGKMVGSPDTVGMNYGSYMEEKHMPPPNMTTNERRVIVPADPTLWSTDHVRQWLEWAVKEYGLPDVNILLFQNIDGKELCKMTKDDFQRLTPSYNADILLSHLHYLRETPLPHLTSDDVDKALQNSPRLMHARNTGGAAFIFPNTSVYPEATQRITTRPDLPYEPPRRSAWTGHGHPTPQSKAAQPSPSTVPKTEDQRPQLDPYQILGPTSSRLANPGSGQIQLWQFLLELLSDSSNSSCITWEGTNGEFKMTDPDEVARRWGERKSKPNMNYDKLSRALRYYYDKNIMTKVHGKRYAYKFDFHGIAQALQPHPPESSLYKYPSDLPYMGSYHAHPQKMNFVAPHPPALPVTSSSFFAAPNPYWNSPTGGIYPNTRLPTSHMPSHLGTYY
Put shortly:
as §1

A further assay deals with ELF1 (Homo sapiens, UniProt P32519 1-619). The procedure, abridged: as §1
For a further assay, the target named is T5, EHF (Homo sapiens, UniProt Q9NZC4 1-300).
T5 sequence: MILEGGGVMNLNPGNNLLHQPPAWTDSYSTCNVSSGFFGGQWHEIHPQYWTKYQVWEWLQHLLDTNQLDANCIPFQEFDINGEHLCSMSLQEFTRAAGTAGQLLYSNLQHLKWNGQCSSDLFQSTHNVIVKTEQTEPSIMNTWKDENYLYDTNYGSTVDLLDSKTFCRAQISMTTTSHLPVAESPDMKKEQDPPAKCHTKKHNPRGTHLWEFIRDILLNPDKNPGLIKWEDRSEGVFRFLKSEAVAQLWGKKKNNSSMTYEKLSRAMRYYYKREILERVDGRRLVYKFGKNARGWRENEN
Put shortly:
as §1

The target in a further assay is SPI1 (Homo sapiens, UniProt P17947 1-270). Put shortly:
as §1

The next assay addresses SPIB (Homo sapiens, UniProt Q01892 1-262). The procedure, abridged: as §1
The next assay concerns the target T6, ELK3 (Homo sapiens, UniProt P41970 1-407).
T6 sequence: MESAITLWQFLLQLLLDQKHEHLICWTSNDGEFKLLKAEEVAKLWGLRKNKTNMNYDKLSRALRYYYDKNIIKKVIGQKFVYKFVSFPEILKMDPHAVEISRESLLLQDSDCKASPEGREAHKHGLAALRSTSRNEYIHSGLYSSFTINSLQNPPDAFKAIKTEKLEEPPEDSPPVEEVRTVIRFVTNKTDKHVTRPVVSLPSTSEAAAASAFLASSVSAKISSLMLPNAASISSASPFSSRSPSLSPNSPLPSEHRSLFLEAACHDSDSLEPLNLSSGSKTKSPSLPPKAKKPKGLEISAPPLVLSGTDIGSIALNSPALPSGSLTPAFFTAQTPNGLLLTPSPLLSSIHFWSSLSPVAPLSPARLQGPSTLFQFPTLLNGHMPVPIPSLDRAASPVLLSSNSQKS
Put shortly:
as §1

The target in the next assay is T7, FEV (Homo sapiens, UniProt Q99581 1-238).
T7 sequence: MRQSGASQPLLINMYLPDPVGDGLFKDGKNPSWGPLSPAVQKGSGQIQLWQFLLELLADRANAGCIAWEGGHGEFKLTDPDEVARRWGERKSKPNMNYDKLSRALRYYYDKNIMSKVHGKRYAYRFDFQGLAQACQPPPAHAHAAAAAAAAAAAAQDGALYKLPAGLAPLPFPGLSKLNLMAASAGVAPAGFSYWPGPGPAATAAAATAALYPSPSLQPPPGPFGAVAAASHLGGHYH
The procedure, abridged: as §1

For the next assay, the target named is ETV5 (Homo sapiens, UniProt P41161 1-510). The procedure, abridged: as §1
A further assay concerns the target T8, SPIC (Homo sapiens, UniProt Q8N5J4 1-248).
T8 sequence: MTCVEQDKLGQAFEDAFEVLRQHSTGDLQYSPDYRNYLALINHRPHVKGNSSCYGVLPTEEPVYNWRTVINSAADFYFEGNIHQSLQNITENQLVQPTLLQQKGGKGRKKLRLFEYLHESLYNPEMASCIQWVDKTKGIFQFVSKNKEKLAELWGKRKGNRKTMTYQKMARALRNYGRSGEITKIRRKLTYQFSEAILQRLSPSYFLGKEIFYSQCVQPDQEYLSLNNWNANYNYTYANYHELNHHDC
The procedure, abridged: as §1

A further assay addresses ELF4 (Homo sapiens, UniProt Q99607 1-663). The procedure, abridged: as §1
The target of a further assay is T9, ELK4 (Homo sapiens, UniProt P28324-2 1-405).
T9 sequence: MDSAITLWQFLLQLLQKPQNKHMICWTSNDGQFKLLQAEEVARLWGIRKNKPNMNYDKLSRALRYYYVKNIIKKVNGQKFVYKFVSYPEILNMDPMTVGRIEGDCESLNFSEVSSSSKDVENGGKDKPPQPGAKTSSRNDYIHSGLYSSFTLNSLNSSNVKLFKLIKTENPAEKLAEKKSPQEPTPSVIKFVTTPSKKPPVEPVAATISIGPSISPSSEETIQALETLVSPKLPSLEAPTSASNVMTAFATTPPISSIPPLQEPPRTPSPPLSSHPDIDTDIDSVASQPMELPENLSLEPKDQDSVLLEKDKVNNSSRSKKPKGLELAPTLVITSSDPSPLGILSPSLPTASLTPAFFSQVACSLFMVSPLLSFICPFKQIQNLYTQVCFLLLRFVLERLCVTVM
Put shortly:
as §1

The next assay has as its target T10, ETV2 (Homo sapiens, UniProt O00321 1-342).
T10 sequence: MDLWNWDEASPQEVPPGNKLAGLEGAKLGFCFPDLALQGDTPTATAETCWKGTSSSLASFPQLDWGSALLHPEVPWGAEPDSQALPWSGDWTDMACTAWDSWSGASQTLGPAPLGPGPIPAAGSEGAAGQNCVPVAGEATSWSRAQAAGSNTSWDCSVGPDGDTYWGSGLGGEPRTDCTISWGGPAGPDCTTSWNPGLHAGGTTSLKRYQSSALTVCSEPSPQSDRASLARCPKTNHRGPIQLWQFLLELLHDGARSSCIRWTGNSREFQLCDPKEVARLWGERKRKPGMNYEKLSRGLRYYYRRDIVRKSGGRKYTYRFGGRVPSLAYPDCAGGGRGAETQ
The procedure, abridged:
as §1

The next assay has as its target CRX (Homo sapiens, UniProt O43186 1-299). Put shortly:
as §1

A further assay deals with ETV1 (Homo sapiens, UniProt P50549 1-477). The procedure, abridged: as §1
ETV1, sequence (P50549 whole entry): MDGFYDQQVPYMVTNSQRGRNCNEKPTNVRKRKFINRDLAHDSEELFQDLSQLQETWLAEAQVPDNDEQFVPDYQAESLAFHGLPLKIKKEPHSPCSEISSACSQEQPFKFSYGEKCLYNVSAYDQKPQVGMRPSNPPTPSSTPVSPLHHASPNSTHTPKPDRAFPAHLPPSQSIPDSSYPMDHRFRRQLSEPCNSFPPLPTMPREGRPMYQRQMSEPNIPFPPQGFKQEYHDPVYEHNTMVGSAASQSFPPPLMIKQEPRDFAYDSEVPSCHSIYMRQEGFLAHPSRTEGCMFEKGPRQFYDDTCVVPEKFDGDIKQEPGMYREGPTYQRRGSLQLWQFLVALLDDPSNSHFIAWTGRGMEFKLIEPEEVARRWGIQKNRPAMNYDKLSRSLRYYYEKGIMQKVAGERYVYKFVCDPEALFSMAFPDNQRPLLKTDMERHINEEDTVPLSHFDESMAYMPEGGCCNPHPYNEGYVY

ELF4, sequence (Q99607 whole entry): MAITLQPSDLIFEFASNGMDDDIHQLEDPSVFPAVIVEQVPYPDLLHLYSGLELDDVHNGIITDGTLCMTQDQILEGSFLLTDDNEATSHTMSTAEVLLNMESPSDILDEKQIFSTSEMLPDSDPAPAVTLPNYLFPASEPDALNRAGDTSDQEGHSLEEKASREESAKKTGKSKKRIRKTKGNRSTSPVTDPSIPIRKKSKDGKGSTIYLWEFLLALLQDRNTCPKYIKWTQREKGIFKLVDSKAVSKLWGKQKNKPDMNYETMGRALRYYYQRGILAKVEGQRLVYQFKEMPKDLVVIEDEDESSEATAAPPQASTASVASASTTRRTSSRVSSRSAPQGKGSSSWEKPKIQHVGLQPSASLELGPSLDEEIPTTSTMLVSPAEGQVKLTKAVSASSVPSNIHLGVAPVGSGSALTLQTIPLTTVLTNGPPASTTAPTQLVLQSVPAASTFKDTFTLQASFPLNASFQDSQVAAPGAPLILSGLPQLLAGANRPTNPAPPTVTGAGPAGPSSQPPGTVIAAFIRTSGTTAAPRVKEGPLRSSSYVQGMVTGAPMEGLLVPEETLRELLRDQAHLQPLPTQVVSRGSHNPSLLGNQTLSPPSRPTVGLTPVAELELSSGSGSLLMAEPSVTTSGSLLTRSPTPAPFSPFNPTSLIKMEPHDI
ELF1, sequence (P32519 whole entry): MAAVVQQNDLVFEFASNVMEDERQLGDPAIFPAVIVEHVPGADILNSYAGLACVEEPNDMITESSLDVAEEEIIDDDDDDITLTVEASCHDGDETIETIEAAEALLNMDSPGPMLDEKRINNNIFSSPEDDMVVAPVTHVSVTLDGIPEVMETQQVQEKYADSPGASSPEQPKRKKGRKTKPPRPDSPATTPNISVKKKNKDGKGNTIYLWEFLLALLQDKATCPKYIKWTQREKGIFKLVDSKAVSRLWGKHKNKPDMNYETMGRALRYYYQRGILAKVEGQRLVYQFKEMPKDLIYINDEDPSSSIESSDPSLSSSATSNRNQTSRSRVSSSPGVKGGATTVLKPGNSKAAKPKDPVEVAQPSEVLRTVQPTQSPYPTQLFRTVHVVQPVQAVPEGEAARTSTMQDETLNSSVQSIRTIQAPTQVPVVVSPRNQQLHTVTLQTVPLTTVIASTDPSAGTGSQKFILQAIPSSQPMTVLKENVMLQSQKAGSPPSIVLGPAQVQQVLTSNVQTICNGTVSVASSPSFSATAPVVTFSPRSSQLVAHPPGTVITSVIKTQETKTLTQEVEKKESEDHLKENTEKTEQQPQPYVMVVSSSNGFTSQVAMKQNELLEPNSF
ETV5, sequence (P41161 whole entry): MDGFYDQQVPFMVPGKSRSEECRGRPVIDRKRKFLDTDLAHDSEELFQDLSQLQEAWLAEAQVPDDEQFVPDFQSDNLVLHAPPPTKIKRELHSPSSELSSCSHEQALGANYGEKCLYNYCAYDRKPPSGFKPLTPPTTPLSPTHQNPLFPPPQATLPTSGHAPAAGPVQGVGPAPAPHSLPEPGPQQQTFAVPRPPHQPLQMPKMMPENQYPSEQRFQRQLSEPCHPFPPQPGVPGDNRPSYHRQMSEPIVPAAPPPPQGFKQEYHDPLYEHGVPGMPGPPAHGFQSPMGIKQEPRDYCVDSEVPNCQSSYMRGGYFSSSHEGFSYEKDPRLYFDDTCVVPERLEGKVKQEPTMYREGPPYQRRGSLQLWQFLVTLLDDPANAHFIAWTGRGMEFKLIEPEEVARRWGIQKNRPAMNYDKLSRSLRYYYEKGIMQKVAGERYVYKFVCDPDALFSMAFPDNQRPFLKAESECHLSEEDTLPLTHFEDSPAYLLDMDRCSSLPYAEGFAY
CRX, sequence (O43186 whole entry): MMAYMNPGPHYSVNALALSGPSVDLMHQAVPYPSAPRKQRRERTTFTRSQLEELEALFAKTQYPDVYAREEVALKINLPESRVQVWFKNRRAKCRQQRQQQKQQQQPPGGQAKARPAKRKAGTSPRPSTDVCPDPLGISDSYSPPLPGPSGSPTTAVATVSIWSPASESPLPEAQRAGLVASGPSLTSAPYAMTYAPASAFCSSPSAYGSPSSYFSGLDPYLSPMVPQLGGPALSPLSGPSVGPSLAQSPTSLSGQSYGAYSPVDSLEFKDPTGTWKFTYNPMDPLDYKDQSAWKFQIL
SPIB, sequence (Q01892 whole entry): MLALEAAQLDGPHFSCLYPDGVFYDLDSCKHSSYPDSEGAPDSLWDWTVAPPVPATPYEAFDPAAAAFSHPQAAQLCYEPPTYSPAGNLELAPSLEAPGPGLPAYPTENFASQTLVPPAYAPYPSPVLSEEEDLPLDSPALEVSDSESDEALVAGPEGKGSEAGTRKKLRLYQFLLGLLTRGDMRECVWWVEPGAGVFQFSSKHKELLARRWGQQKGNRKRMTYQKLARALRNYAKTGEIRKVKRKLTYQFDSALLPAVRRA

Take TCAACG: the binding signal with FLI1 is 1.12 fold enrichment (6-mer frequency, TF over GST control); in the assay with ELK1, 1.05 fold enrichment (6-mer frequency, TF over GST control); with GABPA, 1.09 fold enrichment (6-mer frequency, TF over GST control); with ERG, 1.08 fold enrichment (6-mer frequency, TF over GST control); with ELF1 it was 1.14 fold enrichment (6-mer frequency, TF over GST control); with EHF it was 1.06 fold enrichment (6-mer frequency, TF over GST control). For the same sequence, the binding signal in the assay with SPI1 is 1 fold enrichment (6-mer frequency, TF over GST control); in the assay with SPIB, 1.12 fold enrichment (6-mer frequency, TF over GST control); with ELK3, 1.22 fold enrichment (6-mer frequency, TF over GST control); in the assay with FEV, 1.06 fold enrichment (6-mer frequency, TF over GST control); with ETV5, 1.12 fold enrichment (6-mer frequency, TF over GST control); with SPIC it was 1.1 fold enrichment (6-mer frequency, TF over GST control). Also, the binding signal with ELF4 is 1.11 fold enrichment (6-mer frequency, TF over GST control); in the assay with ELK4, 1.09 fold enrichment (6-mer frequency, TF over GST control); with ETV2, 1.18 fold enrichment (6-mer frequency, TF over GST control); in the assay with CRX it was 1.1 fold enrichment (6-mer frequency, TF over GST control); with ETV1, 1.15 fold enrichment (6-mer frequency, TF over GST control).

For CAACGC, the binding signal with FLI1 is 1.04 fold enrichment (6-mer frequency, TF over GST control); with ELK1, 1.11 fold enrichment (6-mer frequency, TF over GST control); in the assay with GABPA it was 1.12 fold enrichment (6-mer frequency, TF over GST control); with ERG it was 1.04 fold enrichment (6-mer frequency, TF over GST control); with ELF1 it was 1.11 fold enrichment (6-mer frequency, TF over GST control); with EHF, 1.01 fold enrichment (6-mer frequency, TF over GST control). Further, the binding signal was 1.1 fold enrichment (6-mer frequency, TF over GST control) with SPI1; 1.06 fold enrichment (6-mer frequency, TF over GST control) with FEV; 1.01 fold enrichment (6-mer frequency, TF over GST control) in the assay with ETV5; 1.1 fold enrichment (6-mer frequency, TF over GST control) with SPIC; 1.11 fold enrichment (6-mer frequency, TF over GST control) with ELF4; 1.03 fold enrichment (6-mer frequency, TF over GST control) in the assay with ELK4. Besides, the binding signal with ETV2 was 1.1 fold enrichment (6-mer frequency, TF over GST control); with ETV1, 1.05 fold enrichment (6-mer frequency, TF over GST control).
